Results published in PubChem BioAssay AID1159580 (chemical genetic matrix, 2015).
Out of some 5,500 compounds screened, about 2,000 (36%) were called active. Inconclusive results (about 18%) are left out. Cut-off read from the data, not from the text of the source: active = normalized growth mostly below about 0.91 (no sharp cut-off); inconclusive = no clear call, values can overlap the other calls; inactive = mostly above about 0.92. Some of the results follow.

Experiment: chemical genetic growth profiling, strain panel (AID 1159580);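 note: tested at 20 µM; growth read once vehicle control cultures reached saturation at 30 °C; 1 = growth at the plate median or of vehicle wells; lower values mean less growth of the strain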
Conditions: S. cerevisiae deletion strains, growth OD

Measured: normalized growth

COC1C=CC23c4cc5c(cc4CN(CC2O)[C@@H]3C1)OCO5 (stereo partly specified)
inactive: locus YAL021C, strain ccr4, stronger effect = lower value 0.974 | locus YAL026C, strain drs2, stronger effect = lower value 0.956 | locus YAL030W, strain snc1, stronger effect = lower value 0.989 | locus YBL061C, strain skt5, stronger effect = lower value 0.967 | locus YBR009C, strain hhf1, stronger effect = lower value 0.969 | locus YBR021W, strain FUR4, stronger effect = lower value 1.01 | locus YBR023C, strain chs3, stronger effect = lower value 0.966 | locus YBR171W, strain sec66, stronger effect = lower value 0.962 | locus YBR229C, strain ROT2, stronger effect = lower value 1.01 | locus YBR231C, strain swc5, stronger effect = lower value 0.963 | locus YBR279W, strain paf1, stronger effect = lower value 0.971 | locus YCL011C, strain gbp2, stronger effect = lower value 0.956 | locus YCL016C, strain dcc1, stronger effect = lower value 0.992 | locus YCL029C, strain bik1, stronger effect = lower value 1 | locus YCL069W, strain vba3, stronger effect = lower value 0.948 | locus YCR088W, strain abp1, stronger effect = lower value 0.971 | locus YDL005C, strain med2, stronger effect = lower value 0.944 | locus YDL035C, strain GPR1, stronger effect = lower value 1.01 | locus YDL040C, strain nat1, stronger effect = lower value 0.975 | locus YDL074C, strain BRE1, stronger effect = lower value 1.05 | locus YDL101C, strain DUN1, stronger effect = lower value 1.04 | locus YDL134C, strain PPH21, stronger effect = lower value 1.03 | locus YDL185W, strain tfp1, stronger effect = lower value 1 | locus YDL192W, strain arf1, stronger effect = lower value 0.982 | locus YDR001C, strain nth1, stronger effect = lower value 0.979 | locus YDR069C, strain doa4, stronger effect = lower value 0.944 | locus YDR101C, strain arx1, stronger effect = lower value 0.962 | locus YDR137W, strain rgp1, stronger effect = lower value 0.933 | locus YDR159W, strain sac3, stronger effect = lower value 0.964 | locus YDR162C, strain NBP2, stronger effect = lower value 1.03 | locus YDR195W, strain ref2 0.962 | locus YDR297W, strain sur2, stronger effect = lower value 0.977 | locus YDR318W, strain mcm21, stronger effect = lower value 0.995 | locus YDR334W, strain swr1, stronger effect = lower value 0.966 | locus YDR335W, strain msn5, stronger effect = lower value 0.959 | locus YDR388W, stronger effect = lower value 1 | locus YDR392W, strain spt3, stronger effect = lower value 1.06 | locus YDR502C, strain sam2, stronger effect = lower value 1.01 | locus YEL003W, strain gim4, stronger effect = lower value 0.972 | locus YEL037C, strain rad23, stronger effect = lower value 0.973 | locus YEL061C, strain CIN8 (second series), stronger effect = lower value 0.945 | locus YER015W, strain faa2, stronger effect = lower value 0.986 | locus YER016W, strain bim1, stronger effect = lower value 0.971 | locus YER110C, stronger effect = lower value 1 | locus YER111C, strain swi4, stronger effect = lower value 0.961 | locus YER155C, strain BEM2 (second series), stronger effect = lower value 0.978 | locus YER155C, strain BEM2, stronger effect = lower value 0.997 | locus YER167W, strain BCK2, stronger effect = lower value 0.992 | locus YFR010W, strain ubp6, stronger effect = lower value 0.939 | locus YGL078C, strain dbp3, stronger effect = lower value 1.03 | locus YGL086W, strain mad1, stronger effect = lower value 0.999 | locus YGL167C, strain pmr1, stronger effect = lower value 0.971 | locus YGL173C, strain kem1, stronger effect = lower value 0.968 | locus YGL227W, strain vid30, stronger effect = lower value 0.979 | locus YGL240W, strain doc1, stronger effect = lower value 0.999 | locus YGL248W, strain PDE1, stronger effect = lower value 1.04 | locus YGL253W, strain hxk2, stronger effect = lower value 0.951 | locus YGR135W, strain pre9, stronger effect = lower value 1.05 | locus YGR229C, strain SMI1, stronger effect = lower value 1.06 | locus YGR252W, strain gcn5, stronger effect = lower value 1.09 | locus YHR013C, strain ard1, stronger effect = lower value 0.95 | locus YHR027C, strain rpn1, stronger effect = lower value 0.977 | locus YHR079C, strain IRE1 (second series), stronger effect = lower value 1.01 | locus YHR094C, strain hxt1, stronger effect = lower value 0.992 | locus YHR129C, strain ARP1, stronger effect = lower value 1.02 | locus YHR142W, strain chs7, stronger effect = lower value 0.956 | locus YHR200W, strain rpn10, stronger effect = lower value 1.01 | locus YIL066C, strain RNR3, stronger effect = lower value 1.02 | locus YIL073C, strain SPO22, stronger effect = lower value 0.964 | locus YIL125W, strain kgd1, stronger effect = lower value 0.981 | locus YIR030C, strain dcg1, stronger effect = lower value 1 | locus YJL092W, strain hpr5, stronger effect = lower value 0.948 | locus YJL095W, strain BCK1 (second series), stronger effect = lower value 0.965 | locus YJL095W, strain BCK1, stronger effect = lower value 1.08 | locus YJL115W, strain asf1, stronger effect = lower value 0.988 | locus YJL129C, strain trk1, stronger effect = lower value 0.976 | locus YJL134W, strain LCB3, stronger effect = lower value 1 | locus YJL154C, strain vps35, stronger effect = lower value 0.968 | locus YJL164C, strain tpk1, stronger effect = lower value 0.973 | locus YJL166W, strain qcr8, stronger effect = lower value 0.965 | locus YJL168C, strain set2, stronger effect = lower value 1.01 | locus YJL187C, strain SWE1 (second series), stronger effect = lower value 1.04 | locus YJL187C, strain SWE1, stronger effect = lower value 0.957 | locus YKL009W, strain mrt4, stronger effect = lower value 1.02 | locus YKL068W, stronger effect = lower value 1 | locus YKL085W, strain MDH1 (second series), stronger effect = lower value 1.01 | locus YKL085W, strain MDH1, stronger effect = lower value 1.01 | locus YKL160W, strain elf1, stronger effect = lower value 0.995 | locus YKR001C, strain vps1, stronger effect = lower value 0.978 | locus YKR026C, strain gcn3, stronger effect = lower value 0.983 | locus YKR091W, strain srl3, stronger effect = lower value 0.98 | locus YLL001W, strain dnm1, stronger effect = lower value 0.973 | locus YLL026W, stronger effect = lower value 1 | locus YLL041C, strain sdh2, stronger effect = lower value 0.969 | locus YLR027C, strain aat2, stronger effect = lower value 0.991 | locus YLR039C, strain RIC1, stronger effect = lower value 1.06 | locus YLR058C, strain SHM2, stronger effect = lower value 1.02 | locus YLR102C, strain apc9, stronger effect = lower value 0.995 | locus YLR221C, strain rsa3, stronger effect = lower value 0.956 | locus YLR258W, strain gsy2, stronger effect = lower value 0.97 | locus YLR262C, strain YPT6 (second series), stronger effect = lower value 0.917 | locus YLR262C, strain YPT6, stronger effect = lower value 1.07 | locus YLR268W, strain sec22, stronger effect = lower value 0.974 | locus YLR320W, strain mms22, stronger effect = lower value 0.975 | locus YLR342W, strain FKS1, stronger effect = lower value 0.99 | locus YLR357W, strain rsc2, stronger effect = lower value 0.967 | locus YLR370C, strain arc18, stronger effect = lower value 0.949 | locus YLR371W, strain rom2, stronger effect = lower value 0.976 | locus YLR384C, strain iki3, stronger effect = lower value 0.966 | locus YLR418C, strain cdc73, stronger effect = lower value 1.04 | locus YML016C, strain PPZ1, stronger effect = lower value 1.01 | locus YML032C, strain rad52, stronger effect = lower value 0.98 | locus YML120C, strain ndi1, stronger effect = lower value 1 | locus YML124C, strain tub3, stronger effect = lower value 0.991 | locus YMR058W, strain fet3, stronger effect = lower value 0.983 | locus YMR078C, strain ctf18, stronger effect = lower value 1.01 | locus YMR125W, strain sto1, stronger effect = lower value 0.922 | locus YMR129W, stronger effect = lower value 0.991 | locus YMR205C, strain PFK2, stronger effect = lower value 0.998 | locus YMR223W, strain ubp8, stronger effect = lower value 0.998 | locus YMR231W, strain pep5, stronger effect = lower value 0.974 | locus YMR263W, strain SAP30, stronger effect = lower value 1.03 | locus YMR307W, strain GAS1, stronger effect = lower value 1.06 | locus YNL067W, strain RPL9B, stronger effect = lower value 1.04 | locus YNL071W, strain lat1, stronger effect = lower value 0.97 | locus YNL153C, strain GIM3, stronger effect = lower value 1.04 | locus YNL209W, strain ssb2, stronger effect = lower value 0.981 | locus YNL233W, strain BNI4, stronger effect = lower value 1.04 | locus YNL248C, strain rpa49, stronger effect = lower value 0.949 | locus YNL250W, strain rad50, stronger effect = lower value 1.03 | locus YNL271C, strain bni1, stronger effect = lower value 0.988 | locus YNL298W, strain CLA4, stronger effect = lower value 0.994 | locus YNL307C, strain MCK1, stronger effect = lower value 1.01 | locus YNL322C, strain KRE1 (second series), stronger effect = lower value 0.935 | locus YNR049C, strain mso1, stronger effect = lower value 0.975 | locus YNR052C, strain pop2, stronger effect = lower value 0.997 | locus YOL012C, strain htz1 0.915 | locus YOL147C, strain pex11, stronger effect = lower value 1 | locus YOR001W, strain rrp6, stronger effect = lower value 0.978 | locus YOR061W, strain CKA2, stronger effect = lower value 0.996 | locus YOR069W, strain VPS5, stronger effect = lower value 1.01 | locus YOR070C, strain gyp1, stronger effect = lower value 0.999 | locus YOR080W, strain dia2, stronger effect = lower value 0.976 | locus YOR106W, strain vam3, stronger effect = lower value 0.992 | locus YOR136W, strain idh2, stronger effect = lower value 1 | locus YOR144C, strain elg1, stronger effect = lower value 0.995 | locus YOR184W, strain ser1, stronger effect = lower value 0.967 | locus YOR265W, strain rbl2, stronger effect = lower value 0.99 | locus YOR270C, strain vph1, stronger effect = lower value 0.847 | locus YOR290C, strain snf2, stronger effect = lower value 0.976 | locus YOR316C, strain cot1, stronger effect = lower value 1 | locus YPL051W, strain arl3, stronger effect = lower value 0.99 | locus YPL055C, strain LGE1, stronger effect = lower value 1.03 | locus YPL078C, strain atp4, stronger effect = lower value 0.986 | locus YPL106C, strain sse1, stronger effect = lower value 0.982 | locus YPL240C, strain hsp82, stronger effect = lower value 0.965 | locus YPR119W, strain clb2, stronger effect = lower value 0.994 | locus YPR141C, strain kar3, stronger effect = lower value 0.993 | locus YPR163C, strain tif3, stronger effect = lower value 1 | locus YPR167C, strain met16, stronger effect = lower value 1 | strain wtn01, stronger effect = lower value 1
